Bioassay records as filed in PubChem BioAssay.
Only some compounds are listed: those with a hit (about 1.3% of all), similar ones and a draw of the others.
AmpC no deterg: inhibitors of E. coli AmpC beta-lactamase without detergent | 330,000 compounds, 0.52% hits | AmpC nitrocefin hydrolysis, absorbance 480 nm, 0.0001% Triton | P00811 | Potency, µM (highest dose often 57.1 µM), inactives show at the highest dose activity change, negative = inhibition, hits mostly inhibitors;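 note: plate controls were no compound for no effect and no enzyme for full effect; nearly all actives have a fitted effect of over 20% in size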
Target sequence (P00811 whole entry, looked up): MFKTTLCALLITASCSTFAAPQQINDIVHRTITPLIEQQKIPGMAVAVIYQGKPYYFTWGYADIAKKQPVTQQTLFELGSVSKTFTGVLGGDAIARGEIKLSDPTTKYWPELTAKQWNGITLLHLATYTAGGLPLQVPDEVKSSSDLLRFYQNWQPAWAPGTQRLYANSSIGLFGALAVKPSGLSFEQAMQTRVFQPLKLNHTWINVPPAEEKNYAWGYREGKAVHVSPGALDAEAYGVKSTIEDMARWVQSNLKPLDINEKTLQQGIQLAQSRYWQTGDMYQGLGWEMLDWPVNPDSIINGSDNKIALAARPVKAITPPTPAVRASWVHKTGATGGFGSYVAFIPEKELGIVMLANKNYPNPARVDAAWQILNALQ
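20 mM phosphate pH 7.0 + 0.01% (detergent screen) or 0.0001% Triton X-100; 5.3 nM AmpC reagent; cpd preinc 15 min RT; nitrocefin (800 uM stock) to start; A480 q20 s × 4 min; Activity was normalised to no-enzyme and no-compound control wells.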
Vaccinia mCherry: vaccinia inhibition (mCherry reporter); AID 720579; Vaccinia virus mCherry reporter infection, fluorescence; 310,000 compounds, 0.63% hits; Potency, µM (doses to about 36.5 µM), without a hit: top-dose activity change, negative = inhibition, actives largely listed as inhibitors; calls by dose curve; tested in A549 cells; note: % is set by controls: 0 for no effect and ±100 for the full control effect; nearly all actives have a fitted effect of over 35% in size
Vaccinia Venus: inhibitors of vaccinia virus (Venus reporter). 330,000 compounds, 0.46% hits. AID 720580. Vaccinia virus Venus reporter expression, fluorescence. Potency, µM (top dose mostly 36.5 µM), for the others: top-dose activity change, negative = inhibition, usual class: inhibitors; calls by dose curve; tested in A549 cells; note: % is set by controls: 0 for no effect and ±100 for the full control effect; nearly all actives have a fitted effect of over 30% in size
AMA1-RON2 inh: AMA1-RON2 (P. falciparum) interaction inhibition. AlphaScreen AMA1-biotinylated RON2 peptide binding. Potency, µM (titrated, usually from 58.2 µM), inactives show top-dose activity change, negative = inhibition, hits mostly inhibitors. 360,000 compounds, 0.2% hits;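 note: 0% = vehicle wells and -100% = peptide control; nearly all actives have a fitted effect of over 45% in size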
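AMA1 (3D7) with his tag at 25 nM final met compounds first, then biotinylated RON2 peptide at 25 nM; detection used donor plus acceptor beads, 10 µg/mL apiece, read by AlphaScreen after 30 min at room temperature.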
AmpC detergent: AmpC beta-lactamase inhibition with detergent present; P00811; Potency, µM (top dose mostly 114 µM), for inactives: at the highest dose activity change, negative = inhibition, most hits filed as inhibitors; 370,000 compounds, 0.041% hits; AmpC hydrolysis of nitrocefin, absorbance 480 nm, 0.01% Triton;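 note: 0% = no-compound wells and -100% = no-enzyme wells; nearly all actives have a fitted effect of over 25% in size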
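20 mM phosphate pH 7.0 + 0.01% (detergent screen) or 0.0001% Triton X-100; 5.3 nM AmpC reagent; cpd preinc 15 min RT; nitrocefin (800 uM stock) to start; A480 q20 s × 4 min; Activity was normalised to no-enzyme and no-compound control wells.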
SARS PLpro yeast: inhibitors of SARS-CoV papain-like protease in yeast; S. cerevisiae expressing SARS-CoV PLpro, growth rescue; Potency, µM (top dose mostly 32.9 µM), without a hit: at the highest dose activity, positive = growth rescue, most hits filed as activators; 330,000 compounds, 0.19% hits; AID 485353; calls by dose curve; note: 0% is about no effect; nearly all actives have a fitted effect of over 55% in size
* hit, by the source's call; i = inactive; ? = inconclusive; nt = not tested or not shown; [ ] = another dose, or the depositor's remark. Unless noted, calls come from the whole dose curve; as a rule, active = well fitted curve in the direction sought with a large enough effect; inconclusive = small, poorly fitted or top-dose-only effect, or another doubt; inactive = no such curve, though single readings can be large; an effect the other way counts as inactive or inconclusive. Potency is the fitted concentration of half-maximal effect.

SMILES	AmpC no deterg	Vaccinia mCherry	Vaccinia Venus	AMA1-RON2 inh	AmpC detergent	SARS PLpro yeast
O=C(Cn1nc(C(=O)O)c2ccccc2c1=O)Nc1cc(Cl)cc(Cl)c1	11µM*	-5%	-7%	-19%	-3%	-6%
C#CCOCCOCCOCCNc1nc(N2CCN(C(=O)CCCCCCCCCCNC(=O)Cn3cc(CCCCCN)nn3)CC2)nc(N2CCN(C(=O)CCCCCCCCCCNC(=O)[C@@H]([C@H](C)O)n3cc(C)nn3)CC2)n1	297%	?	10µM*	-13%	0%	-5%
Fc1cccc(Cl)c1-c1nnc2ccc(N3CCOCC3)nn12	-5%	nt	nt	11%	3%	0%
COCCn1c(=NC(=O)CSC(C)=O)sc2cc(F)ccc21	-6%	nt	5%	-1%	-1%	8%
Nc1cccc(Nc2nc(OC(C(F)(F)F)C(F)(F)F)nc(OC(C(F)(F)F)C(F)(F)F)n2)c1	6%	-33%[1.46 µM]	28µM*	4%	-7%	-8%
COc1ccc(O)c(CN2CCC3(CCC(CNC(=O)c4ccccc4)O3)CC2)c1 (stereo not given)	nt	-17%	-17%	nt	nt	nt
CCCCc1ccc(NC(=O)CSCc2cc(=O)[nH][nH]2)cc1	18µM*	nt	nt	51%	-1%	5%
CC[C@H]1CN2CCc3cc(OC)c(OC)cc3C2C[C@@H]1C[C@H]1NCCc2cc(OC)c(OC)cc21 (stereo not given in full)	nt	0.5µM*	0.89µM*	-15%	nt	nt
Cc1ccc(NS(=O)(=O)c2cc(C(=O)NCc3cccnc3)ccc2C)cc1	-37%	i	4%	-2%	4%	-3%
CCCCNC(=O)N1CCN(Cc2ccc(F)cc2)CC1	35%	nt	nt	-11%	-3%	0%
COc1ccc(N2CCN(Cc3cc4c(cc3Br)OCCO4)CC2)cc1	0%	-7%	-7%	13µM*	-7%	-3%
COc1ccccc1C1CN(CCNC(=O)c2sccc2Cl)Cc2ccccc2O1 (stereo not given)	nt	-13%	4%	nt	nt	nt
COc1cccc2cc(C(=O)NCc3ccco3)c(=Nc3ccc(C(=O)O)cc3)oc12	-27%	7.9µM*	10µM*	2%	-3%	9%
COC(=O)C1(C(F)(F)F)N=C2Sc3ccccc3N2C(N2CCOCC2)=N1 (stereo not given)	0.32µM*	10%	-1%	2%	-20%	-8%
COc1ccc(-c2csc(NC(=O)c3ccc(S(=O)(=O)N4CCc5ccccc5C4)cc3)n2)cc1	8.9µM*	-20%	-17%	0%	?	11%
Oc1ccccc1-c1nc(NCc2ccco2)c2ccccc2n1	-43%	nt	nt	2%	?	-5%
O=C(O)c1ccc(S(=O)(=O)N[C@H](Cc2ccc(C(F)(F)F)cc2)C(=O)O)cc1	-17%	nt	nt	nt	6%	2.8µM*
C=CC[C@H](CC(=O)N(CCO)Cc1ccccc1)C(=O)N[C@@H](COC(=O)[C@@H](CC=C)Cc1ccc(F)cc1)Cc1c[nH]c2ccccc12	65%	11µM*	10µM*	?	nt	3%
Cc1cc(C)n2nc(S(=O)(=O)N(C)Cc3ccccc3)nc2n1	-10%	nt	nt	-7%	?	0%
COC(=O)COc1ccc(S(=O)(=O)NCCC2=CCCCC2)cc1C	-1%	i	-4%	4%	1%	-16%
COc1ccc(-n2nc3c(N4CCC(C(=O)NCc5cccc(F)c5)CC4)nnc(C)c3c2C)cc1	nt	?	28µM*	nt	3%	nt
O=C(N/N=C/c1c(O)n(CCc2ccc(F)cc2)c(=O)[nH]c1=O)c1ccncc1	-44%	1%	-6%	26%	-5%	19%
Fc1ccc(/C=C2\CCCC3=C2NC(=S)NC3c2ccc(F)cc2)cc1 (stereo not given)	14µM*	nt	nt	nt	-14%	-10%
O=C(N/N=C/c1cc(Br)ccc1OC(=O)c1ccc(Br)cc1)c1ccncc1	-24%	4.5µM*	?	37%	-3%	-3%
COc1cccc(NC(=S)NN2CCN(C)CC2)c1	-14%	nt	-7%	3%	?	-3%
SMILES	AmpC no deterg	Vaccinia mCherry	Vaccinia Venus	AMA1-RON2 inh	AmpC detergent	SARS PLpro yeast
COc1ccc(C2CC(c3ccccc3C)n3nc(N)nc3N2)cc1 (stereo not given)	?	-6%	-3%	-1%	-14%	4%
CCN1CCc2c(sc(NC(=O)Cc3ccccc3)c2C(N)=O)C1	4%	?	?	-3%	?	-1%
CN(C)c1ncnc2c1ncn2C1OC(CO)C(O)C1O (stereo not given)	143%	13µM*	10µM*	-6%	-2%	-1%
COc1cc(/C=N/NC(=O)CC2(C)OCCO2)cc(Br)c1O	-15%	i	6%	-3%	0%	2%
CN1OC[C@@H]2CN(Cc3ccc(Cl)cc3)[C@H](c3ccc(N4CCCCC4)cc3)C[C@@H]21	nt	i	-4%	16µM*	nt	nt
CCCC(=O)NC(c1ccc(OC)c(OC)c1)c1cc(Cl)c2cccnc2c1O (stereo not given)	12%	13µM*	?	28%	-5%	7%
Cc1cccc(C)c1N(CC(=O)Nc1cc(Cl)ccc1Oc1ccccc1)S(C)(=O)=O	0.16µM*	nt	?	-2%	?	-3%
N=c1n(Cc2ccccc2)c2ccccc2n1CC(O)COc1ccccc1 (stereo not given)	2%	nt	nt	-10%	-6%	22µM*
CNC[C@H](Cc1ccccc1)NC[C@@H](Cc1cccc2ccccc12)NCCc1ccc(C)cc1	134%	?	14µM*	55%	-11%	-11%
Cc1oc(-c2ccccc2NC(=O)c2ccccn2)nc1CNC(=O)c1cccc(C#CC(C)(C)O)c1	nt	-8%	-10%	nt	nt	nt
COc1ccc2c(c1OC)C(=O)OC2Nc1nc(-c2cc3cc(Br)ccc3oc2=O)cs1 (stereo not given)	32µM*	?	?	13%	-11%	-4%
CCN1CCCC1CNC(=O)c1cnn(-c2nccc(-c3cccs3)n2)c1C1CC1 (stereo not given)	nt	-9%	-6%	nt	nt	nt
CN(C)C(=O)CN1CCN(C(=O)CCl)CC1	-29%	nt	nt	4%	?	-2%
O=c1[nH]c(=S)c2[nH]cnc2[nH]1	nt	38%	-3%	nt	nt	nt
CNCCNC[C@H](Cc1cccc2ccccc12)NCCc1ccccc1	40%	?	-12%	69%	nt	-5%
CCOc1ccc(C2CC(c3ccccc3C)n3nc(N)nc3N2)cc1 (stereo not given)	32µM*	-2%	0%	16%	-4%	9%
Nc1ncnc2c1ncn2C1C=C(CO)C(O)C1O (stereo not given)	nt	1.1µM*	?	14%	nt	nt
CN(C)c1ccc(S(=O)(=O)NCC(=O)OCC(=O)Nc2cccc(Cl)c2)cc1[N+](=O)[O-]	-7%	i	18%	0%	-8%	16%
